# This is a sample that favours compounds with a hit; in the whole collection about 0.84% have one here.
# COUP-TFII inh – NR2F2 transcriptional activity inhibitors, primary screen, cell-based, luciferase reporter, HEK293T, luminescence; inhibition, % at 8.6 µM; actives 0.7% (n = 370,000); HEK293T NGFI-A luciferase reporter;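 active = inhibition above a per-plate cutoff, mean inhibition of test wells between control levels plus 3 SD, cut at about 38% in these data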;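 also: cells cotransfected with COUP-TFII expression vector driving the NGFI-A reporter; 0% = median of COUP-TF2 test wells and 100% = reporter-only cells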
# NCOA2 inhibitor – inhibition of GAL4-SRC2 driven luciferase reporter, primary screen, SRC2 inhibitor project, cell-based, luminescence; inhibition, % at 9 µM; actives 0.17% (n = 370,000); AID 651957, 2012; HEK293 GAL4-SRC2 luciferase reporter;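 active = inhibition above the mean inhibition of all tested compounds plus 3 SD, set per campaign, cut at about 52% in these data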;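 also: 0% = DMSO treated cells and 100% = cells given Gossypol at 36 µM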
# SRC1 inh – SRC1 coactivator transcriptional activity inhibitors, primary screen, cell-based, luminescence. Nuclear receptor coactivator 1 (Homo sapiens), Q15788. HEK293 GAL4-SRC1 luciferase reporter. inhibition, % at 3.6 µM. actives 0.12% (n = 360,000). AID 588354, 2011;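 active = inhibition above the campaign mean plus 3 SD, with each screening campaign given its own cutoff, cut at about 60% in these data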;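 also: 0% = DMSO treated cells and 100% = gossypol at 36 µM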
# Target sequence (Q15788 whole entry, looked up, the tested form may be a part): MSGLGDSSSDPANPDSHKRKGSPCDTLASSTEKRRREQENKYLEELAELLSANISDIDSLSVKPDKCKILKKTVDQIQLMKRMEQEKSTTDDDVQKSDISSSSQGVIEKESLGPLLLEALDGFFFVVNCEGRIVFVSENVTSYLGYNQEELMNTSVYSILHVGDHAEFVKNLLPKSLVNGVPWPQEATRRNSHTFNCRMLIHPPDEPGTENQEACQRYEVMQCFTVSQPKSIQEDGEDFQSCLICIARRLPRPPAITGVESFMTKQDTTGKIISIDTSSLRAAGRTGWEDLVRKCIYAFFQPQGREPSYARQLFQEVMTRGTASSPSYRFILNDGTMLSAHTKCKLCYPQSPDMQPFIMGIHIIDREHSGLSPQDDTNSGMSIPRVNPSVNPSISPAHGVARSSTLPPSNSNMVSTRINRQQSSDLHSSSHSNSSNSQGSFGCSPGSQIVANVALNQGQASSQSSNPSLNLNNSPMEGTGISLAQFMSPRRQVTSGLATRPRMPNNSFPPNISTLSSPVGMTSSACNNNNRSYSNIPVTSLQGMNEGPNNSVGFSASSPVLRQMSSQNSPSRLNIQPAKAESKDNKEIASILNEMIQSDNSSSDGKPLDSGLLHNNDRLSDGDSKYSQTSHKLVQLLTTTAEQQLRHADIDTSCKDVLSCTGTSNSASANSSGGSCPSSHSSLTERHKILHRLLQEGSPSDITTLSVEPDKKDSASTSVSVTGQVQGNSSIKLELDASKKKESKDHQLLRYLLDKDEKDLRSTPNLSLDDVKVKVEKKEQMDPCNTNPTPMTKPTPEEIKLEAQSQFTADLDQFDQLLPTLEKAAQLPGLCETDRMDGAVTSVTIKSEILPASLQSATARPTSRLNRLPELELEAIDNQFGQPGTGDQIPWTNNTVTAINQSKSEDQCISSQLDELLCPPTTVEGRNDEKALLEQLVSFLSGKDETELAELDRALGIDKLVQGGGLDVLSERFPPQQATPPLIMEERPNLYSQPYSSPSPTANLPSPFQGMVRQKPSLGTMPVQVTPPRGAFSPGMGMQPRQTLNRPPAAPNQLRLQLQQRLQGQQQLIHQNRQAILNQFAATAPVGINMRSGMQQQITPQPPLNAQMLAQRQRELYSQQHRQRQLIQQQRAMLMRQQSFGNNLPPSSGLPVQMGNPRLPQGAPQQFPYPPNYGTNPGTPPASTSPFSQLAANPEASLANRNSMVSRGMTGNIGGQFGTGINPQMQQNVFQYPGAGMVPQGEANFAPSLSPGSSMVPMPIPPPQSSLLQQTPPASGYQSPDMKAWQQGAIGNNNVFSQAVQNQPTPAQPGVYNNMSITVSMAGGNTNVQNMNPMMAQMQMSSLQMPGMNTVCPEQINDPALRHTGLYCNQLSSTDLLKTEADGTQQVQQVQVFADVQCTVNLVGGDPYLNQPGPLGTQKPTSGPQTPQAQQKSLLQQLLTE
# NCOA3 inh – SRC3 coactivator transcriptional activity inhibitors, primary screen, cell-based, luminescence. inhibition, % at 3.6 µM. HEK293 GAL4-SRC3 luciferase reporter. AID 588352, 2011. actives 0.17% (n = 360,000);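 active = inhibition above a per-campaign cutoff, the mean of all compounds plus 3 SD, cut at about 60% in these data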;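 also: 0% = DMSO-treated cells and 100% = gossypol-treated cells at 36 µM; higher means less SRC3-driven luciferase light from the GAL4 reporter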
# NR5A2 inv ag – LRH-1 (NR5A2) inverse agonists, primary screen, cell-based, luminescence, HEK293T, StAR-luciferase reporter. Nuclear receptor subfamily 5 group A member 2 (Homo sapiens), O00482. LRH-1 transfected, 24 h. inhibition, % at 3.6 µM. actives 0.13% (n = 360,000). AID 602396, 2012;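 active = inhibition above the mean inhibition of all tested compounds plus 3 SD, cut at about 73% in these data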;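 also: 0% = DMSO wells and 100% = reporter-only cells lacking LRH-1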
# VP16 Luc counter – Gal4-VP16 luciferase reporter inhibitors, counter-screen for COUP-TFII antagonist project, cell-based, luminescence, HEK293; shares compounds with COUP-TFII inh; inhibition, % at 8.5 µM; actives 25% (n = 2,500); in the data active = inhibition above about 13%
# NR2F2 inh conf – NR2F2 transcriptional activity inhibitors, confirmation, cell-based, luciferase reporter, HEK293, triplicate; HEK293 NGFI-A luciferase reporter, luminescence; actives 45% (n = 2,500); inhibition, % at 8.5 µM; shares compounds with COUP-TFII inh;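 active = mean inhibition over three repeats above a set limit taken from the earlier primary screen, cut at about 38% in these data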;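 also: 100% = cells given the luciferase reporter alone without the COUP-TF2 vector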
# Active calls of the source: *; / = not tested or not shown.
SMILES,COUP-TFII inh,NCOA2 inhibitor,SRC1 inh,NCOA3 inh,NR5A2 inv ag,VP16 Luc counter,NR2F2 inh conf
CN(Cc1ccc2c(c1)CCCN2C)C(=O)[C@@H](Cc1ccccc1)NC(=O)[C@H]1O[C@@H](n2ccc(=O)[nH]c2=O)[C@H](O)[C@@H]1O,-1,-8,/,/,/,/,/
O=C(Cn1c(=O)oc2ccccc21)N1CCN(S(=O)(=O)c2ccccc2)CC1,-28,-7,-13,14,8,/,/
COc1cccc(C(C)(O)c2nc(-c3ccc(N(C)C)cc3)cs2)c1 (centres undefined),55*,15,13,-9,10,-22,34
O=c1c(Cl)c(N2CCCCC2)cnn1-c1nc2ccccc2[nH]1,56*,32,8,30,-28,-40,-15
CN1C(=O)C2(C(C#N)=C(N)N(c3cc(Cl)cc(Cl)c3)C3=C2C(=O)CCC3)c2ccccc21 (centres undefined),43*,7,6,33,9,-16,26
CCCCCCC[N+](CC)(CC)CCCCc1ccc(Cl)cc1,41*,-25,4,52,70,15*,25
CN1CCN(C(=O)c2ccc(Cc3cn(C)c4ccccc34)nc2)CC1,-4,-14,-10,-7,2,/,/
Cc1nn(C)c(C)c1/C=C(/C(=O)C(C)(C)C)n1cncn1,12,5,15,6,-30,/,/
O=C(C(=O)N1CCC(CNS(=O)(=O)Cc2ccccc2)CC1)c1cccs1,4,-17,/,/,/,/,/
COc1ccc(CNC(=O)c2cccc3c(-c4cnn(C)c4)coc23)cc1OC,62*,11,22,23,42,-4,40*
CCOCCCNC(=S)N1CCN(c2nc(-c3ccc(F)cc3)cs2)CC1,59*,23,14,3,5,-6,42*
CCn1nc(C)c(CN2CCCC(C(=O)c3cccc(OC(C)C)c3)C2)c1C (centres undefined),32,10,6,8,21,/,/
Cc1ccc(-c2csc3ncnc(N4CCN(Cc5ccccc5)CC4)c23)cc1,-7,18,5,10,-17,/,/
CCCOc1ccc(Br)cc1CSC(=N)N,54*,26,17,39,44,15*,49*
COc1ccc(C(=O)C(=O)N2CCN(C(=O)c3cc(C(F)(F)F)cc(C(F)(F)F)c3)CC2)cc1OC,-8,19,/,/,/,/,/
C(=N\Nc1ccc2ccccc2n1)/c1ccc2c(c1)OCCO2,64*,52,60,57,43,38*,70*
O=C(N[C@H]1CC[C@H](CCNS(=O)(=O)c2ccc(Cl)cc2)O[C@@H]1CO)c1cccc(F)c1,8,-9,/,/,1,/,/
COc1ccc(S(=O)(=O)N2CCCc3nc(-c4ccccc4)ccc32)cc1,-16,-31,/,/,/,/,/
CCOC(=O)c1ccc(NC(=O)c2ccc(CN3CCOCC3)cc2)cc1,50*,17,11,32,25,-4,38*
CCS(=O)(=O)c1ncc(Cl)c(C(=O)Nc2ccc(S(=O)(=O)N3CCC(C)CC3)cc2)n1,48*,51,-53,-24,-27,76*,63*
CC(C)(C)c1ccc(-c2noc(CCC(=O)NCC3CCCO3)n2)cc1 (centres undefined),75*,59*,22,20,40,26*,61*
CN(C(=O)c1cccc(NC(=O)Cc2ccc(NC(=O)C3CCCN(C(=O)CCc4ccccc4)C3)cc2)c1)C1CCCCC1 (centres undefined),77*,23,35,6,48,0,62*
Cc1ccccc1-n1ncc2c(SCC(=O)NC3CCCC3)ncnc21,46*,27,3,22,29,-6,24
COc1cc(/C=C2\CC/C(=C\c3cc(OC)c(OC)c(OC)c3)C2=O)cc(OC)c1OC,0,-7,-8,25,-1,/,/
COc1cc(OC)cc(C(=O)N[C@H](C(=O)NCc2ccco2)C(C)C)c1,3,-1,-24,20,-16,/,/

# Compound activity as filed in PubChem.
